Assay results: ChEMBL document CHEMBL3988442, “University of Dundee, Small-Polar-MMV Screening Library” (2021)
For some of these results: Measured potencies and affinities stand elsewhere.

Legend:
Parameters in all cases: scale not given: direction of the effect not stated beside the values
[1] = target: Protein translocase subunit SecA (Escherichia coli (strain K12)) (UniProt P10408); assay: Assay to Identify E. coli SecA ATPase Inhibitors; format: functional; settings: 30 µM
[2] = target: T1, Ubiquitin-activating enzyme e1, putative (Leishmania donovani (strain BPK282A1)) (UniProt E9BSI1); assay: Leishmania donovani Ubiquitin Activating Enzyme (LdE1); format: functional; settings: 30 µM
T1 sequence (whole entry): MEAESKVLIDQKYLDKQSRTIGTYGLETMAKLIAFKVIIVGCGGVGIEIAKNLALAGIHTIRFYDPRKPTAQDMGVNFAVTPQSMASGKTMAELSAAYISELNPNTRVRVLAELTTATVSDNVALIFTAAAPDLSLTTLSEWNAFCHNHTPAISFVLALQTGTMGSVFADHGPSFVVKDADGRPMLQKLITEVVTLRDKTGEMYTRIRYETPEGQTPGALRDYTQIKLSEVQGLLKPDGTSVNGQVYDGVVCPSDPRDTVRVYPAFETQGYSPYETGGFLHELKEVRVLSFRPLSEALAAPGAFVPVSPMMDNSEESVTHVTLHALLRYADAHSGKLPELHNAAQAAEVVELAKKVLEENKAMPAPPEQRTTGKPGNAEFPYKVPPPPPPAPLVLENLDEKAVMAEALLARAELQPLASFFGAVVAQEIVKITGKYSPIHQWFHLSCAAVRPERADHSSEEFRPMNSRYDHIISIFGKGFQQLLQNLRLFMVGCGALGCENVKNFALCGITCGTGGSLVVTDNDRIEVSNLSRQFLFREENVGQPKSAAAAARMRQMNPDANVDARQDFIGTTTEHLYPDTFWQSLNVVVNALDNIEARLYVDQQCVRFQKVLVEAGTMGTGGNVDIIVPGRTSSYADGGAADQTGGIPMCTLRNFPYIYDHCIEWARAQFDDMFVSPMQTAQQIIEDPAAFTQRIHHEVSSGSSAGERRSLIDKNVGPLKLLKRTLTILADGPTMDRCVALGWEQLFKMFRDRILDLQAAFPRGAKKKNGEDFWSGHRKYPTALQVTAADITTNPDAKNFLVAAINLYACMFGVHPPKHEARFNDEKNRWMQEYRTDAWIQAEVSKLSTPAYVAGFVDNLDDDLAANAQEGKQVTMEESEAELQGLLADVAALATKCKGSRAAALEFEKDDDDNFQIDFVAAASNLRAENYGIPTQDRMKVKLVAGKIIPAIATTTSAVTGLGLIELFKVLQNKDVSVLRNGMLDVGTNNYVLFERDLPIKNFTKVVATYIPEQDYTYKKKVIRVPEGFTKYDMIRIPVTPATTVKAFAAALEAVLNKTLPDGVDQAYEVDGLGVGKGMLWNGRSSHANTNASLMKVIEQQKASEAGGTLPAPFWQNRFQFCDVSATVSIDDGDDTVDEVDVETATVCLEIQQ

[3] = target: AMP-activated protein kinase, AMPK (Homo sapiens) (UniProt P54646+O43741+P54619+Q9UGJ0+Q9Y478+Q13131+Q9UGI9); assay: AMP-dependent Kinase enzyme assay. An in vitro enzyme assay that detects ADP turnover that is directly proportional to AMPK activity. This uses naive AMPK that is activated during the assay with MK-8722; format: functional; settings: 30 µM
[4] = target: Sialic acid-binding Ig-like lectin 9 (Homo sapiens) (UniProt Q9Y336); assay: Hs-Siglec9 ALPHAscreen SOP 20170721; settings: 10 µM
Sequence of Sialic acid-binding Ig-like lectin 9 (Homo sapiens) (Q9Y336 whole entry): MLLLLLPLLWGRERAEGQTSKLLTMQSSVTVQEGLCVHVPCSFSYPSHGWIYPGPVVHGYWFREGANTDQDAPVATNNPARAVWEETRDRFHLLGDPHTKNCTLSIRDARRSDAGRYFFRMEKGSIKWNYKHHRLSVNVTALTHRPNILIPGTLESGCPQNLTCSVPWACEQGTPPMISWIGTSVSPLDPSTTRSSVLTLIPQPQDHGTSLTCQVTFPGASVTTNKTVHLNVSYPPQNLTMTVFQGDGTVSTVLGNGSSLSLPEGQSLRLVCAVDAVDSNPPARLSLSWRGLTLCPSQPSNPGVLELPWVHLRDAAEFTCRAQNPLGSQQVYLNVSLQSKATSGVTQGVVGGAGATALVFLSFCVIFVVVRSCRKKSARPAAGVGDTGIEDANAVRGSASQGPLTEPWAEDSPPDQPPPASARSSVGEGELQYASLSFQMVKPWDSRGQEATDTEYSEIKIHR

Trypanosoma cruzi = assay: Trypanosoma cruzi phosphomannomutase and mannose-1-phosphate guanylyltransferase assay; format: functional; settings: 10 µM
[5] = target: T2, Arginase-2, mitochondrial (Homo sapiens) (UniProt P78540); assay: in vitro enzyme assay to detect the production of urea directly proportional to the activity of Arginase II; format: functional; settings: 33.3 µM; note: in the data most compounds retested in dose-response had high values
T2 sequence (whole entry): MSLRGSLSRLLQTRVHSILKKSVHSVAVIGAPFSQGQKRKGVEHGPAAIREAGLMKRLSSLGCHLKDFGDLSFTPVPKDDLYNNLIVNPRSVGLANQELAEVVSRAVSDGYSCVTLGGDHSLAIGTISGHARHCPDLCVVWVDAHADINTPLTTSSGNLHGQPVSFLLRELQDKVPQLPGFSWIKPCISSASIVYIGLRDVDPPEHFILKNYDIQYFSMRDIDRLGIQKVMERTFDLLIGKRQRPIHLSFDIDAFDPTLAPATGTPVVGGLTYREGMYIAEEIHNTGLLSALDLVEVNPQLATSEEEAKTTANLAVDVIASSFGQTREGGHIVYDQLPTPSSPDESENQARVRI

[6] = target: T3, Proteasome subunit beta (Trypanosoma cruzi) (UniProt O96673); assay: Trypanosoma cruzi proteasome chymotrypsin-like activity (TcProtChymo) assay.; note: in the data most compounds retested in dose-response had high values; format: functional; settings: 9.37 µM
T3 sequence (whole entry): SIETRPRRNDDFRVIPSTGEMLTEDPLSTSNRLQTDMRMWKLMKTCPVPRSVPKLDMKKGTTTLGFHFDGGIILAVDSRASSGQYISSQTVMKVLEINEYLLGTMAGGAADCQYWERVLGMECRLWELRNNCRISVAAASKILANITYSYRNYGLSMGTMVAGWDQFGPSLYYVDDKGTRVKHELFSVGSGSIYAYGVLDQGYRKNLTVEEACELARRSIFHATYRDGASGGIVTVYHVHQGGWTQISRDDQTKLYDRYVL

Homo sapiens = species on record: Homo sapiens; assay: To identify inhibition of the IFN signalling (Jak-Stat) pathway via expression of an eGFP reporter gene under the control of an IFN-stimulated response element (ISRE) containing MxA promoter.; format: functional; settings: 30 µM
[7] = target: T4, Tyrosyl-tRNA synthetase, putative (Trypanosoma cruzi (strain CL Brener)) (UniProt Q4DSP6); assay: Trypanosoma cruzi tyrosyl tRNA synthetase (TcYRS) _High Tyrosine SOP; format: functional; settings: 30 µM; note: in the data most compounds retested in dose-response had high values
T4 sequence (whole entry): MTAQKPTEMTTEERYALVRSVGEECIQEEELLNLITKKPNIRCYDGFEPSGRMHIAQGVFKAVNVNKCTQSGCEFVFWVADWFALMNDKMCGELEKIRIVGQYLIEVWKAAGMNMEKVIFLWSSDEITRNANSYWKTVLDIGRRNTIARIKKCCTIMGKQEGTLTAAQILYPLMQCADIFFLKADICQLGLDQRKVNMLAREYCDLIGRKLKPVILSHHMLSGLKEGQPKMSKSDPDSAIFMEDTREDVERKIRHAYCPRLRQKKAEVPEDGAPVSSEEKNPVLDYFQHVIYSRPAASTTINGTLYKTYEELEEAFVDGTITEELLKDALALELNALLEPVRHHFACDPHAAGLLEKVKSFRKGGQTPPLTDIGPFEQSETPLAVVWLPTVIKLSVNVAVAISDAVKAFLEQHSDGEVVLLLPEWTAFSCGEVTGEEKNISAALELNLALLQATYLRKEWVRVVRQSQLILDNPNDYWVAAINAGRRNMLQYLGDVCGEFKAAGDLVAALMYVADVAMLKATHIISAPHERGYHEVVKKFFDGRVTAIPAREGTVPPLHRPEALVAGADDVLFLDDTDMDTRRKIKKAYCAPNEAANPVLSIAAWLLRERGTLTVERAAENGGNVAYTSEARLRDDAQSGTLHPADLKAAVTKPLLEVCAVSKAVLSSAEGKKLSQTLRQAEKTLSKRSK

[8] = target: T4, Tyrosyl-tRNA synthetase, putative (Trypanosoma cruzi (strain CL Brener)); assay: Trypanosoma cruzi tyrosyl tRNA synthetase (TcYRS) SOP; format: functional; settings: 30 µM
[9] = target: Chromo domain-containing protein 1 (Saccharomyces cerevisiae (strain ATCC 204508 / S288c) (Baker's yeast)) (UniProt P32657); assay: ScCHD-1 Enzyme Inhibition Assay; format: functional; settings: 30 µM; note: in the data most compounds retested in dose-response had high values
Sequence of Chromo domain-containing protein 1 (Saccharomyces cerevisiae (strain ATCC 204508 / S288c) (Baker's yeast)) (P32657 whole entry, the tested form may be a part): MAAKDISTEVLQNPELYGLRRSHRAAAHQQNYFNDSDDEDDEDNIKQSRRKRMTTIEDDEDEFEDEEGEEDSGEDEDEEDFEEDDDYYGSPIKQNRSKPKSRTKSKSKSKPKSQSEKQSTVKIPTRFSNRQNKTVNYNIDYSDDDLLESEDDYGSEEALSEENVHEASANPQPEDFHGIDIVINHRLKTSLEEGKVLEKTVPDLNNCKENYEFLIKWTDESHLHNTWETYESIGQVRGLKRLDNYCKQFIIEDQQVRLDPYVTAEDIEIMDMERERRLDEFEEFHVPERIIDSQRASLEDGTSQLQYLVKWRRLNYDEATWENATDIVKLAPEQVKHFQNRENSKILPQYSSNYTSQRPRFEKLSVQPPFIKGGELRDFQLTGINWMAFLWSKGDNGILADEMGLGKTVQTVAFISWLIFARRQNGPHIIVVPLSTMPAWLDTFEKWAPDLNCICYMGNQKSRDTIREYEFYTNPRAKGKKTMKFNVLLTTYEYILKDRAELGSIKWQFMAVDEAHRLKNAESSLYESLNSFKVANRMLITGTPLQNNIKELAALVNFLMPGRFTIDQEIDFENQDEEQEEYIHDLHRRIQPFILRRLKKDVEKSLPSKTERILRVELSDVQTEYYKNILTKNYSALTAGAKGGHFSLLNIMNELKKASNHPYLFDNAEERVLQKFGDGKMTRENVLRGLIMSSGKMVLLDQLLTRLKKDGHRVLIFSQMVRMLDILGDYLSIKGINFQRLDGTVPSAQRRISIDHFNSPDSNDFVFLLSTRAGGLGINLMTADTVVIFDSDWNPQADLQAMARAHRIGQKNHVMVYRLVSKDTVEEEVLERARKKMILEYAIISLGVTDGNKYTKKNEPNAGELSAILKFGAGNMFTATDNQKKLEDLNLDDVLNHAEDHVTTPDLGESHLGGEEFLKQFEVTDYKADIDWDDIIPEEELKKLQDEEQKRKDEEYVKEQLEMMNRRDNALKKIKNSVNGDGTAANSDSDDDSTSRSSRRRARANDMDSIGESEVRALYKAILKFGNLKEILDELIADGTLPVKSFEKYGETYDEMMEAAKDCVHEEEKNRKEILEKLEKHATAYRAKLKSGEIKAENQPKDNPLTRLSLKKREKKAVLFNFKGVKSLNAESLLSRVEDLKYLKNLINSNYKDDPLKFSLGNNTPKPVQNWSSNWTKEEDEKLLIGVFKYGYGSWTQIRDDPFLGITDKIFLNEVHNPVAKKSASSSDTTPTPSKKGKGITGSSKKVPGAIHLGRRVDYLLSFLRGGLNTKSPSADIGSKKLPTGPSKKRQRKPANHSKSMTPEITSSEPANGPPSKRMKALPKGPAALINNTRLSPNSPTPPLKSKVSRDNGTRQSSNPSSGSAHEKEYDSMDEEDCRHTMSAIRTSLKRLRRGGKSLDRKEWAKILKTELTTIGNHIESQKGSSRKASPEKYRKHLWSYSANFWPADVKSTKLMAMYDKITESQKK

Sequence of Protein translocase subunit SecA (Escherichia coli (strain K12)) (P10408 whole entry): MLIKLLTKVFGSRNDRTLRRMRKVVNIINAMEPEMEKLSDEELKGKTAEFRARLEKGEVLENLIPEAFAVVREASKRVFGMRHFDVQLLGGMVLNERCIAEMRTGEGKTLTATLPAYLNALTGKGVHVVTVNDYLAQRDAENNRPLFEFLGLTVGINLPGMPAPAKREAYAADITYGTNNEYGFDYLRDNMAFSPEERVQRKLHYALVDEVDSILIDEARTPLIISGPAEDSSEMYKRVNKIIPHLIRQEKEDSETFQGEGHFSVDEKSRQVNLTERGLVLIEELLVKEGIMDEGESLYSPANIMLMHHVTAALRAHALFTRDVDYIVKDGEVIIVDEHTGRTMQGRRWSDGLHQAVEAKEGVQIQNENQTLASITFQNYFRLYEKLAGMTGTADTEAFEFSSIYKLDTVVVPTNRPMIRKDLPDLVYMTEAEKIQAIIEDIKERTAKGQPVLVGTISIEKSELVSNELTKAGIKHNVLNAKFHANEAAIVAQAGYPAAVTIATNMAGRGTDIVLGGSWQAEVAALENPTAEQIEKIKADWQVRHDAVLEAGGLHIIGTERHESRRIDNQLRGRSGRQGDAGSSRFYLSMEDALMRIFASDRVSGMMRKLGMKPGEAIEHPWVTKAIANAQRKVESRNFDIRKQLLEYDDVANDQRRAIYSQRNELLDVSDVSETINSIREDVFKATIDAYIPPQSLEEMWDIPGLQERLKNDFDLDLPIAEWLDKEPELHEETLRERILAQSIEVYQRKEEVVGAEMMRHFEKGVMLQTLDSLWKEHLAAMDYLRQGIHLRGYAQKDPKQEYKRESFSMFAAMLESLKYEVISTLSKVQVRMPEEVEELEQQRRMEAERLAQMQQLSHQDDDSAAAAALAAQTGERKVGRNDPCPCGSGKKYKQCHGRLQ

Row | SMILES | Percent Effect [1] [%] | Percent Effect [2] [%] | Percent Effect [3] [%] | Percent Effect [4] [%] | Percent Effect (Trypanosoma cruzi) [%] | Percent Effect [5] [%] | Percent Effect [6] [%] | Percent Effect (Homo sapiens) [%] | Percent Effect [7] [%] | Percent Effect [8] [%] | Percent Effect [9] [%]
1 | CC(C)c1cc(NCC(O)CO)n2nccc2n1 (configuration not stated) | -2.58 | 8.11 | 0.503 | 25.3 | 3.48 | 11.9 | 19.3 | 9 | 1.59 | 12.2 | -9.93
2 | COCCCN1CCC(NC(=O)C(C)C)CC1 | -6.61 | -2.74 | -0.488 | -2.06 | -5.16 | -2 | 6.76 | 24.5 | 0 | -1.24 | -2.64
3 | Cc1cn2c(n1)CCC(NC(=O)c1cnc(C)nc1C(C)C)C2 (configuration not stated) | -4.68 | 10.4 | -12.2 | 12.9 | 3.23 | 1.9 | 3.48 | 1.24 | 10.5 | 18.8 | -16.9
4 | O=C1NC(c2ccccc2)=N[C@@]12CC[C@@H]1CN(Cc3ccco3)C[C@@H]12 | -0.246 | 5.33 | 1.87 | -5.18 | 2.32 | -47.5 | -0.513 | 4.89 | 2.08 | -5 | -2.32
5 | Cn1nc2c(cc1=O)CN(Cc1coc(-c3cccs3)n1)CC2 | 0.447 | 16.2 | -166 | 5.69 | 4.81 | 0.802 | -1.26 | -8.71 | -2.46 | 3.7 | -4.95
6 | Cn1cc(CN2CCC3(C2)CN(Cc2ccsc2)C3)cn1 | -5.1 | 2.6 | -2.26 | 5.86 | 3.64 | 1.38 | 10.5 | -4.61 | 3.23 | 8.64 | 1.08
7 | CCS(=O)(=O)N1CCC(c2nnc(CN3CCCC3)n2C2CC2)CC1 | -1.74 | 8 | -4.77 | 9.36 | 2.82 | 12.5 | 3.49 | 19.7 | 7.1 | 16.1 | -7.31
8 | CCC(=O)N1CCc2[nH]cnc2C12CCN(C(=O)CCS(C)(=O)=O)CC2 | 1.36 | 6.94 | -9.27 | 3.42 | 4.37 | 23.4 | 19.1 | 22.1 | 5.26 | 7.69 | -2.55
9 | CN(Cc1ccccc1)C1COC2(CCN(Cc3nccs3)CC2)C1 (configuration not stated) | -6.64 | 13.3 | -9.84 | 1.43 | 3.09 | -51.1 | 4.79 | -4.42 | 4.17 | 7.5 | -9.89
10 | COc1cccc(OCC2CCCN(C(=O)c3cnc(C)nc3O)C2)c1 (configuration not stated) | 0.517 | 8.11 | -1.51 | 13.5 | 5.02 | 11.9 | 7.24 | -19 | 7.94 | 17.1 | -2.95
11 | CNC(=O)C1Cn2ccnc2C2(CCN(Cc3cccc(C)n3)CC2)O1 (configuration not stated) | -2.65 | 2.7 | 2.26 | -4.02 | -6.35 | -8.6 | 9.41 | 0.488 | 4.32 | 10.3 | 0.265
12 | CC(C)C(=O)NCc1cccc(N2CCCCC2=O)c1 | -6.2 | 18.2 | -3.27 | -10.4 | 5.78 | 1.05 | 11.7 | 0.702 | 3.81 | 21.2 | -12.3
13 | O=C(c1cccc2c1OCO2)N1CCCC1Cn1cccn1 (configuration not stated) | -4.17 | -2.6 | 1.97 | 4.11 | -1.47 | -1.9 | 6.55 | 14.8 | 3.81 | 9.41 | -8.43
14 | CN(C)c1cc2c(nn1)CCN(C(=O)C1Cc3ccccc3S1)C2 (configuration not stated) | -3.54 | 10.1 | -4.45 | 16 | 5.76 | 1.14 | 8.27 | -10.7 | 7.39 | 11.4 | 9.74
15 | CCN(CC)CCNC(=O)c1nn(CC)cc1Cl | 0.115 | 20 | -10.1 | -7.51 | 2.55 | -10.7 | 9.43 | 29.3 | 5.29 | 10.3 | -9.1
16 | O=C(N1CCCC1)N1Cc2nccn2CC(CN2CCCC2)C1 (configuration not stated) | 0.719 | 5.41 | 7.93 | -1.18 | -5.77 | -0.955 | 25.8 | -2.41 | -1.08 | 10.3 | -2.63
17 | O=C(Cc1csc(-c2ccco2)n1)N1CCN(c2cnccn2)CC1 | -3.21 | 13.9 | -1.6 | 4.73 | 0.718 | -1.94 | 17.5 | 13.5 | 11.5 | 22.8 | -30.1
